Records with an inconclusive call do not appear. Active and inactive are the calls of the source. The call rests on the fitted dose curve; in most records, active means well fitted inhibition curve with a large enough effect; inconclusive means small, poorly fitted or top-dose-only effect; inactive means no such curve, though single readings can be large or run the other way.
Potency means the concentration at half of the fitted maximal effect.

Chain of Rap guanine nucleotide exchange factor 3 (Homo sapiens) (O95398 whole entry, looked up): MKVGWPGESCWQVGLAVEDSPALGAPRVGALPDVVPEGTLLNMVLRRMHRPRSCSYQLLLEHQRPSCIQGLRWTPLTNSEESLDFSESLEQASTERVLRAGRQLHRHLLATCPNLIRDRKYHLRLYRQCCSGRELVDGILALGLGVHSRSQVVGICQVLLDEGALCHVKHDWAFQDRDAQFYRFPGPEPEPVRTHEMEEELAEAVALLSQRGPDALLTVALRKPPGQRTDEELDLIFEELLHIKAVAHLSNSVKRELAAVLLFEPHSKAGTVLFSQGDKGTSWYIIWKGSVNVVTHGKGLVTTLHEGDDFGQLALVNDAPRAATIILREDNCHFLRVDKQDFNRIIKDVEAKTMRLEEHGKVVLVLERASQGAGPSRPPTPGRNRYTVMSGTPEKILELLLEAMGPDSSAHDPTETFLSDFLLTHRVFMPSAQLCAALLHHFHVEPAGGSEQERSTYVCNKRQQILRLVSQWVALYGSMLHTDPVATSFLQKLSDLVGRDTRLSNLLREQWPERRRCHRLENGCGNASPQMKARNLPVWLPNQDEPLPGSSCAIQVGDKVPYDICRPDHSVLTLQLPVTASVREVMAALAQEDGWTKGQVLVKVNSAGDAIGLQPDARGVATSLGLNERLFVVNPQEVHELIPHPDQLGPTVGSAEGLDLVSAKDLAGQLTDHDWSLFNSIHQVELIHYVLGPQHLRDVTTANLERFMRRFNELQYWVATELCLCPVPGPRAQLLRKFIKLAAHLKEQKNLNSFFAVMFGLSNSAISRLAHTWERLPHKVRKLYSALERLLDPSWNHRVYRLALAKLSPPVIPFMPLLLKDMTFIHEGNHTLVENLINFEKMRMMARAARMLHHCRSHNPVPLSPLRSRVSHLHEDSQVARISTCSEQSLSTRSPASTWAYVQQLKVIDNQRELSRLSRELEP

In this assay the target is Rap guanine nucleotide exchange factor 3 (Homo sapiens) (UniProt O95398). Briefly: Confirmatory qHTS for antagonist of cAMP-regulated guanine nucleotide exchange factor 3 (EPAC1) (AID 1645880). Further: nearly all actives have a fitted effect of over 55% in size.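 On activity, negative = inhibition: plate controls were DMSO only for no effect and full effect of the ATA control for full effect.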 The note with it: EPAC1 Rap1B-BODIPY-GDP exchange, fluorescence; activity, negative = inhibition: at 115 µM (top of the series). In outline:
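Nucleotide exchange uses 100 nM EPAC1, 250 nM RAP1B-BODIPY-GDP and 50 uM GDP, with compounds in a concentration-titration series. After 5 min at room temperature, fluorescence (480 nm ex/540 nm em) is read every 5 min for 30 min. Data are normalized to control ATA and DMSO.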
In the case of `Cc1ccc2cccc(OC(=O)c3c(F)cccc3Cl)c2n1`, the “activity, negative = inhibition” value was -10.5% (inactive). With `COc1ccc(/C(O)=C/c2nc3ccccc3n(-c3ccccc3)c2=O)cc1`, the “activity, negative = inhibition” value is 99% (inactive). On to `Oc1c(C(c2ccccc2)N2CCN(c3ccccc3)CC2)sc2nc(-c3ccco3)nn12` (stereo unspecified), for which the “activity, negative = inhibition” value is -45.2% (inactive).

In the case of `COc1ccc(C(=O)/C=C/c2ccc(N(C)C)cc2)c(OC)c1`, the “activity, negative = inhibition” value was 28.1% (inactive). On the same count and under the same terms, for `CC1CCN(c2ccc3c(c2)S(=O)(=O)c2cccc(C(=O)NCc4cccc(F)c4)c2C3=O)CC1` the value was 163% (inactive); for `CCN(CC)c1ccc2cc(C(N)=O)c(=N)oc2c1`, 81.9% (inactive). Regarding `CCOc1cc(/C=N/NC(=O)c2ccc(-c3csc(Nc4ccc(C)cc4)n3)cc2)ccc1OCC(=O)O`, the Potency is 23.9 µM (active).

For the compound `Cc1cccc(NCc2cccc3ccccc23)n1`, the “activity, negative = inhibition” value is -30% (inactive).

In the case of `CCN(C(=O)CN1CCN(c2ccccc2O)CC1)c1c(N)n(Cc2ccccc2)c(=O)[nH]c1=O`, the “activity, negative = inhibition” value is -2.42% (inactive).

With `CN(C)c1ccc(C(=O)/C=C/c2ccc(Br)cc2)cc1`, the “activity, negative = inhibition” value was -18.8% (inactive). Consider `CCOc1ccc(NC(=O)/C(C#N)=C/c2ccc(N3CCCC3)c(C)c2)cc1`, for which the “activity, negative = inhibition” value is 4.23% (inactive). For `CCOc1ccc(CCN2C(=O)C(=O)N([C@@H](CC(C)C)CN3CCC[C@@H]3CN3C(=O)C(=O)NC[C@@H]3Cc3ccccc3)C[C@@H]2CC(C)C)cc1`, the “activity, negative = inhibition” value was -32.3% (inactive). Take `C=CCN1C(=O)c2cccc3c(N4CCCCC4)ccc(c23)C1=O`: the “activity, negative = inhibition” value was 88.7% (inactive). Regarding `COc1cccc(-n2c(SCC(=O)Nc3ccc(F)cc3F)nc3c([nH]c4ccccc43)c2=O)c1`, the “activity, negative = inhibition” value is 44% (inactive). For the compound `COC(=O)c1cc2sc(Cl)cc2n1Cc1cc(C)ccc1C`, the “activity, negative = inhibition” value is -19.1% (inactive). For the compound `COc1ccccc1C(=O)NNC(=O)CCCN1C(=O)/C(=C/c2cccs2)SC1=S`, the “activity, negative = inhibition” value was -4.78% (inactive).
